TGFb SMAD3 inh – inhibitors of TGF-b signaling; HepG2 CAGA-GFP TGF-b/SMAD3 reporter, GFP fluorescence, 18 h; TGF-beta stimulated, 500 pg/mL final; Potency, µM (titrated, usually from 46.1 µM), for inactives: at the top dose activity, negative = inhibition, hits mostly inhibitors; 410,000 compounds, 1.2% hits; AID 588855; further: on the % scale 0 is the no-effect control and ±100 the full control effect; nearly all actives have a fitted effect of over 65% in size
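Cell-based qHTS in HEPG2 carrying a CAGA-GFP Smad reporter; compounds added before 500 pg/mL final TGF-beta, 18 h incubation at 37 degrees C, GFP fluorescence quantified per cell by imaging cytometry.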
ATXN2 expr inh – reduces ATXN2 reporter expression in HEK-293 cells; HEK-293 ATXN2-luciferase reporter, luminescence, 24 h; Potency, µM (titrated, usually from 57 µM), without a hit: at the top dose activity change, negative = inhibition, most hits filed as inhibitors; 360,000 compounds, 0.72% hits; further: on the % scale 0 is the no-effect control and ±100 the full control effect; nearly all actives have a fitted effect of over 55% in size
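ATXN2-luciferase reporter cells (luciferase flanked by upstream and downstream ATXN2 gene portions) were treated 24 h at 37 °C with compounds at up to 57 uM. SteadyGlo luminescence gave expression; GF-AFC fluorescence gave viability.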
HepG2 tox – HepG2 cytotoxicity, counter-screen for TGF-b inhibitors; HepG2 CAGA-GFP viability, ATP luminescence, 18 h; Potency, µM (doses to about 46.1 µM), for inactives: at the highest dose activity change, negative = cytotoxicity, most hits filed as cytotoxic; 410,000 compounds, 0.76% hits
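CellTiter-Glo luminescence gave cytotoxicity after 18 hours at 37 degrees C. The cells were HepG2 CAGA-GFP in 1% FBS DMEM, stimulated with 500 pg/mL TGF-beta after compound addition. %Activity was normalised to no-cell wells (complete cell-killing) and DMSO (no toxicity), and curves were fitted and classified.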
ATXN viability – viability counter-screen for ATXN expression inhibitors | S2 cells (HEK-293 line with an ATXN2-luciferase reporter) viability, CellTiter-Fluor protease fluorescence, 24 h | Potency, µM (doses to about 56.7 µM), hits mostly cytotoxic | 400,000 compounds, 0.49% hits | AID 651635; further: nearly all actives have a fitted effect of over 40% in size
12-LOX inh – inhibitors of human 12S-lipoxygenase ALOX12. AID 1671190. P18054. 580,000 compounds, 1.1% hits. purified 12hLO, xylenol orange hydroperoxide absorbance. Potency, µM (highest dose often 108 µM), for inactives: top-dose activity change, negative = inhibition, usual class: inhibitors; further: on the % scale 0 is the no-effect control and ±100 the full control effect
Target sequence (P18054 whole entry, looked up): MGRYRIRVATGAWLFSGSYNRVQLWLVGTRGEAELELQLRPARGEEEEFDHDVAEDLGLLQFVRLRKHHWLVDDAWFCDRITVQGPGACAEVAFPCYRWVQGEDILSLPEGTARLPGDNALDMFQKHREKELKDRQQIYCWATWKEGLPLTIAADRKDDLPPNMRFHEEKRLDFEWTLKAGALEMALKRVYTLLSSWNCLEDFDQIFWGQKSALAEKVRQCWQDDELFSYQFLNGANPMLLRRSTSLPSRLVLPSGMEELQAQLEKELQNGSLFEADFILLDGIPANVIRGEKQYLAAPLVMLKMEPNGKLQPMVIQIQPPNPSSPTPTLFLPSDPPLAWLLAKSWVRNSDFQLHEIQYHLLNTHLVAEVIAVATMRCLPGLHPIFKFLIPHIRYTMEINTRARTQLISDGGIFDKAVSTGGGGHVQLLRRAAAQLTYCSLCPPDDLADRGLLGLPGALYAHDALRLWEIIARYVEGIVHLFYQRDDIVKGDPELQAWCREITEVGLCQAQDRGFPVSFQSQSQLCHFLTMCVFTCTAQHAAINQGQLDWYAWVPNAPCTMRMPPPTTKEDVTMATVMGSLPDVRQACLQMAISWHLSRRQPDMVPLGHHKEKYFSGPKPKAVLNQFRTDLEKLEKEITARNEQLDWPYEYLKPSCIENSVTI
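Hydroperoxide product was detected by ferrous iron/xylenol orange as the 573 to 405 nm absorbance ratio. Arachidonic acid at 40 uM (final) was turned over for 30 min at room temperature by 150 nM human 12hLO, pH 7.0 Hepes buffer, after 15 min compound preincubation.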
Active calls of the source: *; ! = a repeat was not active. Hits are enriched below; roughly 2.7% of the tested compounds scored in any of these assays. The call rests on the fitted dose curve; in most records, active means well fitted curve in the direction sought with a large enough effect; inconclusive means small, poorly fitted or top-dose-only effect, or another doubt; inactive means no such curve, though single readings can be large; an effect the other way counts as inactive or inconclusive. Potency means the concentration at half of the fitted maximal effect.

Results for O=C1NC(c2ccc(Br)cc2)c2c(-c3ccccc3)n[nH]c21 (stereo not given) ?
12-LOX inh: -10%

Results for Cc1[nH]n(C(N)=S)c(=O)c1N=Nc1cccc([N+](=O)[O-])c1C ?
TGFb SMAD3 inh: inconclusive; HepG2 tox: 20µM*; ATXN viability: inactive

What do the screens show for `Cc1cccc(NC(=O)C(C#N)C(=O)CCc2ccccc2)c1` (stereo not given)?
12-LOX inh: 32µM*

How did Cc1ccc(C(=O)Nc2ccc(C)c(S(=O)(=O)Nc3ccccc3Cl)c2)s1 do in these assays?
TGFb SMAD3 inh: inconclusive; ATXN2 expr inh: -15%; HepG2 tox: -14%; ATXN viability: inactive; 12-LOX inh: -20%

How did Cc1cccc(Oc2ccc(NC(=O)CC3Sc4ccccc4NC3=O)cc2)c1 (stereo not given) do in these assays?
12-LOX inh: -15%

What do the screens show for `CC1CCN(c2ccc(-c3cccc(NC(=O)NC(C)C)c3)nn2)CC1`?
12-LOX inh: 16%

What do the screens show for `CCOc1ccccc1N1CCN(C2=C(NS(=O)(=O)c3cccs3)C(=O)c3ccccc3C2=O)CC1`?
TGFb SMAD3 inh: 18µM*; ATXN2 expr inh: -20%; HepG2 tox: -32%; ATXN viability: inactive; 12-LOX inh: -1%

How did CCOC(=O)C1=C(C)NC(C)=C(C(=O)OCC)C1/C=C/c1ccccc1 do in these assays?
TGFb SMAD3 inh: -12%; ATXN2 expr inh: -9%; HepG2 tox: -69%; ATXN viability: inactive; 12-LOX inh: inconclusive

Results for COc1ccc(CN(C)CC(=O)Nc2ccccc2C(F)(F)F)cc1 ?
TGFb SMAD3 inh: -15%; HepG2 tox: 3%; ATXN viability: inactive; 12-LOX inh: -14%

How did NNc1cc(Cl)c(Cl)cc1Cl do in these assays?
12-LOX inh: 7.1µM*

What do the screens show for `c1ccc(CNc2nc(NCCOc3ccccc3)c3sccc3n2)cc1`?
TGFb SMAD3 inh: inconclusive; ATXN2 expr inh: 28µM*; HepG2 tox: 11µM*; 12-LOX inh: inconclusive

Results for Oc1c(Br)cc(Br)cc1CNc1cccc2cccnc12 ?
TGFb SMAD3 inh: inconclusive; HepG2 tox: -63%; ATXN viability: inactive; 12-LOX inh: 14µM*

How did CC(=O)NC(c1cc(Cl)c2cccnc2c1O)C(C)C (stereo not given) do in these assays?
TGFb SMAD3 inh: 6.3µM*; ATXN2 expr inh: 5.6µM*; HepG2 tox: -27%; ATXN viability: 5µM*; 12-LOX inh: inconclusive

Results for CCC1=NN(C(=O)c2ccc([N+](=O)[O-])cc2)C(O)(c2ccccc2)C1 (stereo not given) ?
TGFb SMAD3 inh: inconclusive; ATXN2 expr inh: inconclusive; HepG2 tox: 13µM*; ATXN viability: 28µM*; 12-LOX inh: inconclusive

What do the screens show for `CC(=O)Nc1cccc(C(=O)NC2(c3ccc(F)cc3)CCC2)c1`?
12-LOX inh: -1%

Results for O=C(Nc1cccc(S(=O)(=O)N2CCCCC2)c1)C1CC(=O)N(C2CCCC2)C1 (stereo not given) ?
12-LOX inh: 2%

What do the screens show for `CCn1c(-c2ccc3[nH]c(C)c(C)c3c2)n[nH]c1=S`?
TGFb SMAD3 inh: -9%; ATXN2 expr inh: 15%; HepG2 tox: -23%; ATXN viability: inactive; 12-LOX inh: 10µM*

What do the screens show for `COc1cc2c(NC3CCN(C(C)C)CC3)nc(N3CCCN(C)CC3)nc2cc1OCCCN1CCCC1`?
TGFb SMAD3 inh: inconclusive; HepG2 tox: 1%

Results for COc1cc(CNc2cccc3[nH]c(C(F)(F)F)nc23)cc(OC)c1 ?
TGFb SMAD3 inh: 13µM*; HepG2 tox: -46%; ATXN viability: inactive; 12-LOX inh: -5%

From PubChem BioAssay
